{"source": "PubChem BioAssay (NCI)", "note": "About 83,000 compounds went through this panel and 20% of them were active in at least one assay; those are over-represented in the sample as a whole.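 Method: cells in 96-well plates; compound added at one concentration; 48 h incubation; percent growth measured; values under 10 scored active.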 A number with no mark means an inactive call. Active and inactive are the calls of the source.", "data": [{"system": "NCI-H522 lung", "assay": "NCI-60 one-dose screen, 48 h (100 = growth as untreated, 0 = no growth, -100 = all killed)", "conditions": "10 µM unless noted", "values": [{"smiles": "CCOc1cc(/C=N\\NC(=O)N/N=C/c2ccc(O)c(OCC)c2)ccc1O", "growth": "-18.6% (active)"}, {"smiles": "Cc1ccc(C2=C/C(=C/c3ccc(Br)cc3)C(=O)N2CCc2ccc(S(N)(=O)=O)cc2)cc1", "growth": "89%"}, {"smiles": "Clc1ccc(N2CCN(CCCN3CCN(c4cccc(Cl)c4)CC3)CC2)cc1", "growth": "59.5%"}, {"smiles": "CC(C)OC(=O)Nc1cc(F)ccc1F", "growth": "99.8%"}, {"smiles": "C[C@H]1[C@H](C)CC[C@]2(C(=O)N3CCN(C)CC3)CC[C@]3(C)C(=CC[C@@H]4[C@@]5(C)C/C(=C/c6ccco6)C(=O)C(C)(C)[C@@H]5CC[C@]43C)[C@H]12", "growth": "4.91% [100 µM] (active)"}, {"smiles": "CC(C)C1=NOC(=O)C1=Cc1cn(-c2ccccc2)nc1-c1ccc(Br)cc1", "growth": "86%"}, {"smiles": "C=C(CN=[N+]=[N-])[C@@H]1CC[C@]2(C)[C@H](CC[C@@H]3[C@H]4[C@H]5OC(=O)[C@@]4(CCC5(C)C)CC[C@]32C)[C@@]1(C)CCC#N", "growth": "70.2% [100 µM]"}, {"smiles": "Nn1c(Nc2ccc(S(=O)(=O)Nc3ncccn3)cc2)nnc(/C=C/c2c(O)ccc3ccccc23)c1=O", "growth": "98.1%"}, {"smiles": "Nc1cc(NN=C(c2ccc(O)cc2)c2ccc(O)cc2)c([N+](=O)[O-])cc1[N+](=O)[O-]", "growth": "-82% (active)"}, {"smiles": "CSc1nc2c(c(=O)n1C)C1(C(=O)N(Cc3ccccc3)c3ccccc31)c1c(nc(SC)n(C)c1=O)N2", "growth": "73.9%"}, {"smiles": "NNC(=O)c1ccc(C(=O)NN)cc1", "growth": "101%"}, {"smiles": "COc1cc(Cl)cc(-c2nn(C(=O)NS(=O)(=O)c3ccccc3)cc2-c2ccncc2)c1", "growth": "82.5%"}, {"smiles": "CCN(CC)CC(C)Nc1ccc(C)c2sc3ccccc3c(=O)c12", "note": "(stereo not given)", "growth": "64.8%"}, {"smiles": "COc1ccc2c3ccnc(C(F)(F)F)c3n(CCCCN)c2c1", "growth": "11.4%"}, {"smiles": "COc1ccc(C2CC(c3cc(OC)c(OC)c(OC)c3)=NN2C(C)=O)cc1OCC(=O)Nc1nc2ccc(C(F)(F)F)cc2s1", "note": "(stereo not given)", "growth": "66.6%"}, {"smiles": "COC(=O)C(=Cc1ccccc1[N+](=O)[O-])C(=O)OC", "growth": "-3.3% (active)"}, {"smiles": "C=CCCCCOc1ccccc1-c1cnc(OCCCCC=C)n1C", "growth": "12.6%"}, {"smiles": "O=C(O)c1cccc(CN2CCN(c3cc4c(cc3F)c(=O)c(C(=O)O)cn4C3CC3)CC2)c1O", "growth": "87.1%"}, {"smiles": "Cc1cc(C)c(O)c(CNCCCCCCNCc2cc(C)cc(C)c2O)c1", "growth": "-13% (active)"}, {"smiles": "Cc1cnc(N)nc1OCC(C)(C)CNC(=O)c1cccc(-c2ccc(S(=O)(=O)Nc3ccc4c(c3)N(C(=O)C3CC3)CCC4)cc2)c1", "growth": "65.4%"}, {"smiles": "CCOc1cc(NC(=O)c2ccccc2)c(OCC)cc1N", "growth": "98.3%"}, {"smiles": "CCN(CC)c1ccc(/C=C/c2ccc3cc(C)ccc3[n+]2CC)cc1", "growth": "-27.7% (active)"}, {"smiles": "O=C1COCCN1c1ccc(NCc2cn(Cc3ccccc3)c3ccccc23)cc1", "growth": "94.1%"}, {"smiles": "c1nc(N2CCOCC2)c2[nH]ccc2n1", "growth": "102%"}, {"smiles": "O=C(Nc1cccc2cccnc12)c1cc(C(=O)c2ccc(Cl)cc2)n2ccc(-c3ccncc3)cc12", "growth": "88.8%"}, {"smiles": "COc1cc2c(c(OC)c1)C1c3cc(OC)ccc3NC(=O)N1CC2", "note": "(stereo not given)", "growth": "38.3%"}, {"smiles": "CC[C@]1(O)CC2CN(CCc3c([nH]c4ccccc34)[C@@](C(=O)OC)(c3cc4c(cc3OC)N(C=O)[C@H]3[C@@](O)(C(=O)OC)[C@H](OC(C)=O)[C@]5(CC)C=CCN6CC[C@]43[C@@H]65)C2)C1", "note": "(stereo not given in full)", "growth": "-21.5% (active)"}, {"smiles": "CC(C)C1=NOC(=O)C1=Cc1cn(-c2ccco2)nc1-c1ccccc1", "growth": "84.8%"}, {"smiles": "COC(=O)[C@H](CC(C)C)NC(=O)NC(=O)NC(=O)CI", "growth": "-79.2% (active)"}, {"smiles": "O=C1NC(=O)C(Cc2ccc(OCc3ccc(-c4cc(F)c(F)c(F)c4)cc3)cc2)S1", "note": "(stereo not given)", "growth": "49.5%"}, {"smiles": "NC(=O)CC1C=CCC1", "note": "(stereo not given)", "growth": "97.9%"}, {"smiles": "CC(C)C1=NOC(=O)C1=Cc1cn(-c2ccccc2)nc1-c1ccccc1", "growth": "68.7%"}, {"smiles": "COc1ccc2c(c1)c(-c1noc(C(=O)c3cn(C)c4ncc(Br)cc34)n1)cn2C", "growth": "67.9%"}, {"smiles": "C#C[C@]1(O)CC[C@H]2[C@@H]3CC=C4c5nc(Nc6ccccn6)sc5CC[C@]4(C)[C@H]3CC[C@@]21C", "growth": "-6.06% (active)"}, {"smiles": "O=C1CN(Cc2ccc(C(=O)NO)cc2)C(=O)[C@@H](Cc2ccccc2)N1", "growth": "98.2%"}]}]}
